Compound activity as filed in PubChem.
Only some compounds are listed: those with a hit (about 3.9% of all), similar ones and a draw of the others.
esBAF inh: Bmi1 luciferase reporter increase in mESCs, primary screen, esBAF inhibitor project, mouse ES cells, Bmi1 luciferase knock-in, single point; 24 h; 100% = twice the neutral-well signal; reporter increase, % at 12.5 µM; 350,000 tested, 2% active; AID 602393, 2012; in the data active = activation above about 40%; inconclusive = no clear call, values can overlap the other calls;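 also: 0% = median of the plate's neutral control wells and 100% = double that signal; a rise in the Bmi1 reporter signal indicates esBAF inhibition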
MITF TRPM1 HTS: activators of MITF-driven TRPM1 promoter reporter, primary screen, cell-based, SK-MEL-5, luciferase, single point; activation, % at 12.5 µM; AID 588334, 2011; SK-MEL-5 TRPM1-promoter luciferase, 24 h; % of positive control, neutral wells = 0; 300,000 tested, 0.75% active;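 active = mean activation of at least 80% with every replicate also reaching 80%; inconclusive = mean reaches 80% but some replicate falls short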;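 also: 0% = neutral control wells and 100% = parthenolide positive control wells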
HSF1 inh: HSF1 inhibitors in luciferase reporter cells, primary screen, cell-based, NIH3T3, luminescence; NIH3T3-HGL HSE-luciferase, MG132-induced, luminescence 8 h; hits give low values; activity change, negative = inhibition, % at 7.5 µM (by protocol); 300,000 tested, 0.77% active; AID 2098, 2009;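 active = more than half of replicate wells show activity change below -50%, luminescence cut by over half; inconclusive = some wells, but at most half, below -50%; inactive = no replicate well below -50%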;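 also: luciferase reports HSF-1 transcriptional activity via heat shock element; 0% = median of DMSO wells and -100% = zero luminescence signal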
HSF-1 act: HSF-1 activators, primary screen, NIH3T3-HGL cells, MG132 stress, luminescence, single point. activation, % at 9 µM. 300,000 tested, 1.7% active. NIH3T3-HGL HSF-1 luciferase reporter, 8 h; 100% = twice DMSO control signal. AID 504408, 2011;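 active = mean replicate activation of at least 50% with a set share of replicates each reaching 50%; inconclusive = only one of those two conditions met; inactive = mean below 50% and too few replicates reaching it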;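 also: 0% = median of the neutral control wells and 100% = twice that signal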
Wnt bcat act: Wnt/beta-catenin pathway activators, primary screen, cell-based, plate reader, single point | 300,000 tested, 1.2% active | activation, % at 9.35 µM | Wnt/beta-catenin reporter cell assay, activator; in the data active = activation above about 30%, passing the limit was not always enough; inconclusive = no clear call, values can overlap the other calls;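 also: 0% = neutral control wells and 100% = positive control wells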
esBAF Ring1 qPCR: Ring1 mRNA increase in mouse ESCs, confirmation, esBAF inhibitor project, cell-based, mouse ESC, RT-qPCR, cherry-pick; shares compounds with esBAF inh; mouse ESC E14, Ring1 mRNA RT-qPCR fold change; fold change at 33 µM; 550 tested, under 10 active;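 active = Ring1 gene expression raised more than 2-fold over untreated cells in both replicates at either tested dose; inconclusive = only one replicate above 2-fold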;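 also: Ring1 transcript normalised to actin housekeeping signal by TaqMan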
esBAF Fgf4 qPCR: Fgf4 mRNA decrease in mouse ESCs, confirmation, esBAF inhibitor project, cell-based, mouse ESC, RT-qPCR, cherry-pick; Fgf4 expression fold change at 33 µM; mouse ESC E14, Fgf4 mRNA qPCR fold change; hits give low values; 550 tested, 4% active; shares compounds with esBAF inh; AID 743177, 2013;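 active = Fgf4 expression under 0.8 fold of control in both repeat measurements at one or both tested doses; inconclusive = under 0.8 fold in just a single repeat measurement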;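 also: Fgf4 transcript normalised to actin in duplex TaqMan qPCR; cells exposed to compound for 24 h before lysis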
Bmi1 derepress: esBAF inhibition via Bmi1 de-repression, confirmation, cell-based, RT-qPCR, mouse ESC, single point, cherry-pick | fold change at 33 µM | mouse ESE14 ES cells, Bmi1 mRNA qPCR fold; hits give high values | shares compounds with esBAF inh | 550 tested, under 10 active;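 active = Bmi1 expression fold change above 6 at either tested concentration, seen in replicate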;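 also: higher fold means more Bmi1 de-repression and stronger esBAF inhibition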
A549 tox SP: A549 cell cytotoxicity, cytotoxicity control, plate reader, single point, cherry-pick | shares compounds with esBAF inh | 550 tested, under 10 active | cell viability change % (negative = cytotoxic), % at 25 µM, hits read low; call rule not given here
HepG2 cytotox SP: HepG2 cell cytotoxicity, cytotoxicity control, plate reader, single point, cherry-pick | shares compounds with esBAF inh | hits give low values | activity change, negative = inhibition, % at 25 µM | 550 tested, 4% active | AID 743189, 2013; in the data active = activity change below about -50%
HEK293 cytotox SP: HEK293 cell cytotoxicity, cytotoxicity control, plate reader, single point, cherry-pick; shares compounds with esBAF inh; activity change, negative = inhibition, % at 25 µM, hits read low; 550 tested, 3% active; AID 743190, 2013; in the data active = activity change below about -38%, passing the limit was not always enough
Starred values were filed as active, the others as inactive; ? = inconclusive; · = not tested or not shown.

SMILES | esBAF inh | MITF TRPM1 HTS | HSF1 inh | HSF-1 act | Wnt bcat act | esBAF Ring1 qPCR | esBAF Fgf4 qPCR | Bmi1 derepress | A549 tox SP | HepG2 cytotox SP | HEK293 cytotox SP
COc1ccc(/C=C2\N=C(c3ccc(C)cc3)OC2=O)cc1 | 5 | -11 | 2 | -1 | 0 | · | · | · | · | · | ·
O=C(Nc1nc2c(s1)CCc1ccccc1-2)c1cccs1 | 71* | 23 | 48 | 57* | · | 1.8 | ? | 2.3 | -3 | -5 | 12
Cc1[nH]n(-c2ccccc2)c(=O)c1C(C[N+](=O)[O-])c1ccc(F)cc1 (configuration not stated) | · | 1 | 238 | 282* | · | · | · | · | · | · | ·
O=C1CCCc2c1sc1nc3n(c(=O)c21)CCCCC3 | 68* | 33 | 6 | 25 | 17 | 0.98 | 0.91 | 1.3 | -7 | -62* | -14
COCOc1cc(O)c(C(=O)/C=C/c2ccccc2)c(OCOC)c1 | 17 | -26 | 151 | 155* | -2 | · | · | · | · | · | ·
FC(F)Oc1ccccc1/C=N/Nc1nc2ccccc2o1 | 59* | · | 23 | 37 | 17 | 1.1 | 0.97 | 1.2 | 2 | 35 | 18
C[C@H]1CCCCO[C@@H](CN(C)CC2CCCCC2)[C@@H](C)CN([C@@H](C)CO)C(=O)c2cc(NS(=O)(=O)c3cn(C)cn3)ccc2O1 | -4 | · | · | · | · | · | · | · | · | · | ·
N#C/C(=C\c1ccc(N2CCOCC2)o1)c1nc2ccccc2[nH]1 | -9 | · | 32 | 41 | -2 | · | · | · | · | · | ·
COc1ccc(S(=O)(=O)Nc2cc(C(=O)NC3CCCCCC3)ccc2N2CCOCC2)cc1 | 38 | 48 | · | · | · | 1.1 | 1 | 1.9 | 4 | -46 | -5
COc1ccccc1OCC(=O)Nc1ccc2c(c1)OCO2 | 35 | 46 | 11 | 21 | 10 | · | · | · | · | · | ·
O=C(NNC(=O)c1ccccc1O)c1ccc(Br)cc1 | 31 | 52 | 0 | 10 | 3 | · | · | · | · | · | ·
COc1ccc(CNC(=O)CCS(=O)(=O)c2ccc3c(c2)oc(=O)n3C)cc1 | 5 | 1 | -1 | -5 | -5 | · | · | · | · | · | ·
O=C(NCc1ccccc1)c1cccc(COc2cc(Cl)ccc2Cl)c1 | 71* | 70 | 20 | 42 | 11 | · | · | · | · | · | ·
Nc1nc(SCC(=O)Nc2ccc(Br)cc2Br)n[nH]1 | 22 | 15 | · | · | -2 | · | · | · | · | · | ·
Clc1cccc(CSc2ccc(-c3cccnc3)nn2)c1 | 9 | 13 | 2 | 4 | 6 | · | · | · | · | · | ·
CC(C)N1CC2(CC(c3ccccc3F)=NO2)CN1C(=O)c1ccc(C(C)(C)C)cc1 (configuration not stated) | 75* | · | · | · | -1 | 0.92 | 0.89 | 1.7 | -6 | -1 | -9
CC(C)CNCC(=O)N1c2ccccc2Sc2ccccc21 | · | -8 | -5 | -1 | -5 | · | · | · | · | · | ·
CCOc1ccc(/C=C2\SC(=S)N(CCC(=O)O)C2=O)cc1 | · | -83 | -60* | -62 | 1 | · | · | · | · | · | ·
